The list is not random: actives were taken first. Their share in the collection is about 3.3%.
VACV mCherry inh – qHTS for Stage-Specific Inhibitors of Vaccinia Orthopoxvirus: mCherry Reporter Primary qHTS | 310,000 compounds, 0.63% hits | Vaccinia virus mCherry reporter infection, fluorescence | AID 720579, 2013 | Potency, µM (titrated, usually from 36.5 µM), without a hit: at the top dose activity change, negative = inhibition, hits mostly inhibitors; calls by dose curve; tested in A549 cells; also: nearly all actives have a fitted effect of over 35% in size
Vaccinia Venus – qHTS for Stage-Specific Inhibitors of Vaccinia Orthopoxvirus: Venus Reporter Primary qHTS | 330,000 compounds, 0.46% hits | Vaccinia virus Venus reporter expression, fluorescence | Potency, µM (top dose mostly 36.5 µM), without a hit: at the highest dose activity change, negative = inhibition, actives largely listed as inhibitors | AID 720580, 2013; calls by dose curve; tested in A549 cells; also: nearly all actives have a fitted effect of over 30% in size
HCV inh – qHTS Assay for Inhibitors of Hepatitis C Virus (HCV). Huh7.5.1 HCVcc-Cre infection, luciferase reporter, 44 h. Potency, µM (top dose mostly 41.8 µM), without a hit: at the top dose activity change, negative = inhibition, most hits filed as inhibitors. 340,000 compounds, 3.4% hits. AID 651820, 2012; active = well fitted inhibition curve with a large enough effect; inconclusive = small, poorly fitted or top-dose-only effect, or another doubt; inactive = no such curve, though single readings can be large or run the other way
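Infectious HCV cell culture screen: compound-treated cells (1,000/well, pre-plated 4 h) are infected with HCVcc-Cre at roughly 0.5 moi and grown 44 h. Infection is quantified by luciferase signal after 15 min substrate incubation at room temperature.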
The depositor's hits bear a star; i = inactive; ? = inconclusive; · = not tested or not shown; ! = not active in a repeat; [ ] = remark or other dose. % is scaled to controls: 0 for no effect and ±100 for the full control effect; potency is read from the fitted curve at half-maximal effect.

SMILES	VACV mCherry inh	Vaccinia Venus	HCV inh
O=C(CN1C2=NCCCN2c2ccccc21)c1ccc([N+](=O)[O-])cc1	·	·	11µM*
CCN1C(=O)[C@H]2[C@H]3[C@H](O)[C@H](O)CC(=O)[C@@H]3CC[C@H]2C1=O	-10%	-8%	·
COc1ccc(-c2cc(C(=O)Nc3sc4c(c3C#N)CCCC4)c3ccccc3n2)cc1	-3%	10%	?
O=C(NCCCN1CCOCC1)c1nn(-c2ccccc2)c(=O)c2ccccc12	-7%	-10%	11%
C=C[C@@H]1c2cc(C)ccc2N(S(=O)(=O)c2ccc(C)cc2)[C@H](c2ccc(C(C)(F)F)cc2)C1(C#N)C#N	-12%	-6%	·
Cc1cc(C)cc(CC(Cc2nc3ccccc3[nH]2)c2nc3ccccc3[nH]2)c1 (stereo not drawn)	-14%[1.46 µM]	14µM*	5µM*
COCCNC(=S)N1CCN(c2nc(-c3ccc(Cl)cc3)cs2)CC1	?	-15%	13µM*
CCCCCCCCCC[n+]1cccc2c3ccccc3ccc21	·	·	4µM*
Cc1csc(SCC(=O)Nc2sc3c(c2C#N)CCC3)n1	·	-23%	?
CCc1noc(C)c1C(=O)N1CCCC(N2CCN(c3cccc(Cl)c3)CC2)C1 (stereo not drawn)	i	-9%	-16%
Cc1ccc2nc(N3CCC(C(=O)NC4CCCCC4)CC3)sc2c1	-2%[7.34 µM]	10%[7.34 µM]	?
Cc1ccc(-n2nc(CO)c(C(=O)NCc3cccnc3)n2)cc1	-8%	-7%	·
N#Cc1ccc(CSc2nnc(-c3cccs3)n2-c2ccccc2)cc1	·	·	0.63µM*
NS(=O)(=O)c1ccc(CCNC(=O)c2ccc([N+](=O)[O-])s2)cc1	11µM*	?	?
CC[C@]12c3[nH]c4cc(-c5ccco5)ccc4c3CCN1C(=O)[C@@H](CC(=O)NCC13CC4CC(CC(C4)C1)C3)C[C@@H]2C(=O)N1CCN(C(=O)c2ccco2)CC1	7.1µM*	?	?
CCC(C)Nc1nc2c(c(=O)n(C)c(=O)n2C)n1Cc1ccc(F)cc1 (stereo not drawn)	i	-18%	-13%
Cc1ccc(N2CCN(S(=O)(=O)c3ccc(F)c(C)c3)CC2)c(C)c1	·	-26%	-16%
COc1ccc(CCNC(=O)C2CC2)cc1	i	-10%	7%
Cc1cc(N2CCC(C)CC2)nc(NCc2ccccc2)n1	·	·	6.3µM*
COc1c(C)cccc1C(=O)Nc1ccc(N2CCN(C(=O)c3ccccc3C)CC2)cc1	-20%	-30%	7.9µM*
N#C/C(=N/Nc1ccc([N+](=O)[O-])cc1)C(=N)N1CCCCC1	i	-13%	3%
CC1CCCN(C(=O)c2cc3c(Cl)nc4ccccc4c3s2)C1 (stereo not drawn)	-11%	2%	·
COc1ccc(C(=O)NCc2cc(C)nc3ccccc23)cc1	·	·	16µM*
CCN(CC)C(=O)C1=C(C)N(CCCOC)C(=O)C(CC(=O)NCc2cccs2)C1 (stereo not drawn)	-3%	-3%	·
COc1ccc(-c2csc3ncnc(N4CCN(c5ccccc5O)CC4)c23)cc1	-27%	-25%	?
SMILES	VACV mCherry inh	Vaccinia Venus	HCV inh
CCOc1ncccc1C(=O)Nc1ccc(S(=O)(=O)NC2=NCCCCC2)cc1	i	-3%	-20%
CC(Sc1nnc(C(C)Oc2ccc(F)cc2)o1)C(=O)NCc1ccc2c(c1)OCO2 (stereo not drawn)	-5%	-12%	·
COc1ccc(CN(C)c2ccc(S(=O)(=O)N3CCN(C)CC3)cc2[N+](=O)[O-])cc1OC	-5%	-16%	0.56µM*
CCOc1cccc(C(=O)Nc2ccc(NC(=O)c3cc4ccccc4o3)c(OC)c2)c1	-8%	-2%	?
O=C(NCc1nnc2n1CCN(Cc1ccc(C(F)(F)F)cc1)CC2)c1cccc(F)c1	-16%	-5%	·
COc1ccc(NC(=O)C2CCCN(S(=O)(=O)c3ccc4c(c3)CCCN4C(C)=O)C2)cc1 (stereo not drawn)	-13%	-25%	?
CC(C)(C)c1ccc(-c2nc(NCc3cccnc3)c3ccccc3n2)cc1	-15%	-17%	11µM*
CCC(C)(C)NC(=O)C(c1ccc(F)cc1)N(Cc1ccccc1)C(=O)c1cnccn1 (stereo not drawn)	i	-8%	1.4µM*
Cc1ccc(/C=N/NC(=O)c2cccc(S(=O)(=O)Nc3ccccc3Cl)c2)o1	i	-7%	38%
COc1c(/C=N/Nc2nc(N3CCCCC3)nc(N3CCCCC3)n2)cccc1[N+](=O)[O-]	-2%	-11%	?
Cc1ccc(F)cc1CNC(=O)c1cc(COc2ccc3ncccc3c2)on1	?	-7%	2.8µM*
CCCC(=O)N1CCN(c2ccc(NC(=O)c3ccc(N4CCCC4)c([N+](=O)[O-])c3)cc2Cl)CC1	-8%	-9%	?
COc1ccc2nc(NC(=O)CSc3cn[nH]n3)sc2c1	-21%	-7%	13µM*
CCOc1ccc(NC(=S)NC(C)c2cccs2)cc1 (stereo not drawn)	-24%	-16%	-2%
O=C(Cc1cccs1)NC1CC(=O)N(c2ccc(F)cc2)C1 (stereo not drawn)	-8%	-9%	·
Clc1ccc(-n2nnnc2-c2cnc3ccccc3c2-c2ccccc2)cc1	-26%	-18%	?
Cc1c(C(=O)NCc2ccccc2Cl)sc2ncnc(N(C)C3CCCCC3)c12	1%	-6%	·
COCOc1ccc(-c2ncc(OC)nc2NC(=O)c2ccsc2)cc1	29%	13%	·
CCOc1ccc2nc(NC(=O)CSC3=NCCS3)sc2c1	·	?	8.9µM*
COc1ccc(NC(=O)C(C)(C)Oc2ccc(Cl)cc2)cn1	-7%	1%	-21%
COc1ccc(NS(=O)(=O)c2c(F)cc(F)c(Cl)c2F)cc1S(=O)(=O)N1CCCCC1	3.5µM*	5.6µM*	9%
C/C(=N\NC(=O)c1ccc(-c2ccccc2)cc1)c1cccc(N)c1	0%	-13%	?
COc1ccccc1N=c1scc(-c2ccc(S(=O)(=O)N3CCCC3)cc2)n1C	-19%[7.34 µM]	?	·
CC1CCCCC12NC(=O)N(CC(=O)N1CCN(Cc3ccc(C#N)cc3)CC1)C2=O (stereo not drawn)	·	·	10µM*
S=C(NCC1CCCO1)N1CCN(c2nc(-c3ccccc3)cs2)CC1 (stereo not drawn)	?	-13%	10µM*
SMILES	VACV mCherry inh	Vaccinia Venus	HCV inh
Cc1cccc(-n2c(SCC(=O)Nc3ncc(Cl)cc3Cl)nc3ccccc32)c1	3.2µM*	-24%	11µM*
O=S(=O)(Nc1ccccc1C(F)(F)F)c1ccc(-c2ccccn2)s1	·	·	9%
Cc1nn(S(=O)(=O)c2ccccc2)c(C)c1Sc1ccc([N+](=O)[O-])cc1	-1%	-7%	-18%
O=C(CNC(=O)c1ccccc1)N=Nc1c(O)[nH]c2ccc(Br)cc12	-15%	-4%	14%
CCCN1C(=O)C(Cc2nc3ccccc3c(=O)n2-c2ccc(OC)cc2)c2cc(C)ccc21 (stereo not drawn)	-21%	-14%	·
COc1ccc(CCNC(=O)c2ccc(CS(=O)(=O)Cc3cccc(C)c3)o2)cc1OC	-13%	-4%	22µM*
Cc1ccc(C)c(N2CCN(c3nc4c(S(=O)(=O)c5ccccc5)nnn4c4ccc(Cl)cc34)CC2)c1	-5%	-4%	·
O=C(CSc1nnc(-c2c[nH]c3ccccc23)o1)N1CCCCC1	i	-9%	11%
Cc1ccccc1-c1nn2c(=O)cc(CN3CCN(C(=O)c4ccc(C(C)(C)C)cc4)CC3)nc2s1	-1%	-28%	·
COc1ccccc1NC(=O)NCCCl	10µM*	10µM*	-1%
CSc1ccc(CN(C)CC(=O)NC(=O)NCCC2=CCCCC2)cc1	-24%	-17%	?
Cc1ccc(Cn2cc(/C=C(/C#N)C(=O)Nc3cccc(Cl)c3)c3ccccc32)cc1	-20%	-10%	·
Cc1cccc(NC(=O)c2cc(S(=O)(=O)NCc3ccc4c(c3)OCO4)ccc2F)c1C	-2%	-2%	·
